Experimental data from the supplement of paper PMC6555819.

Key:
Assay in all cases: PBM binding z-score (relative to random genomic background probes); higher = stronger binding; sequences stand for … in GC…GCGATTGACAGCGTAGAATGAAGG
[1] = system: RARb homodimer (NR concentration 270 nM)
In short: (§1)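 Probes were double-stranded and carried 34-nt variable regions with direct-repeat seeds, single-nucleotide variants, half-site ablations and random human genomic background sequences, printed on custom Agilent 4×180K protein-binding microarrays. Arrays were incubated 1 h with ligand-free nuclear receptor dimers in PBS pH 7.4, 2% milk, 0.02% Triton X-100, 1 mM DTT, 0.2 mg/mL BSA and 0.4 mg/ml salmon testes DNA. Antibodies against each partner (one per run) detected binding, and scanned fluorescence was regression-normalized. Binding z-scores use the random background probes as reference.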

[2] = system: RARg:RXRa (NR concentration 270 nM, RXRa partner concentration 90 nM)
In short: as §1

[3] = system: RARg homodimer (NR concentration 270 nM)
In short: as §1

[4] = system: RXRa DBDmut IVT, anti-RXR (DBD mutation: RXRa K156A/R161A, NR concentration 90 nM)
In short: as §1

[5] = system: RXRa homodimer (NR concentration 180 nM)
In short: as §1

[6] = system: THRa:RXRa (NR concentration 90 nM, RXRa partner concentration 90 nM)
In short: as §1

[7] = system: THRa homodimer (NR concentration 90 nM)
In short: as §1

[8] = system: VDR:RXRa (NR concentration 270 nM, RXRa partner concentration 90 nM)
In short: as §1

[9] = system: VDR homodimer (NR concentration 270 nM)
In short: as §1

GCTTGTAGACCAAGGTTAAGAAAGACTAAGCTAA
PBM binding z-score [1]: 0.241
PBM binding z-score [2]: 0.214
PBM binding z-score [3]: 0.239
PBM binding z-score [4]: -0.149
PBM binding z-score [5]: 0.485
PBM binding z-score [6]: 0.969
PBM binding z-score [7]: -0.368
PBM binding z-score [8]: 0.0143
PBM binding z-score [9]: -0.0799

CCTTACGGGTCACTGACCGGTTATAGCATTTGGA
PBM binding z-score [1]: 3.25
PBM binding z-score [2]: 5.43
PBM binding z-score [3]: 4.56
PBM binding z-score [4]: 1.45
PBM binding z-score [5]: 4.82
PBM binding z-score [6]: 2.56
PBM binding z-score [7]: 0.389
PBM binding z-score [8]: 3.34
PBM binding z-score [9]: 0.995

TCAGACAGGTGAAGGGAACTCAGGTACGCAGTCG
PBM binding z-score [1]: 0.93
PBM binding z-score [2]: 0.546
PBM binding z-score [3]: 0.498
PBM binding z-score [4]: 1.36
PBM binding z-score [5]: 0.877
PBM binding z-score [6]: 0.891
PBM binding z-score [7]: 0.717
PBM binding z-score [8]: 0.951
PBM binding z-score [9]: 0.463

TCTTGTAGATCAAGCAGGTTGAGAAAGCCTGAGT
PBM binding z-score [1]: -0.543
PBM binding z-score [2]: -0.355
PBM binding z-score [3]: -0.321
PBM binding z-score [4]: 0.479
PBM binding z-score [5]: -0.0549
PBM binding z-score [6]: 0.0431
PBM binding z-score [7]: -0.698
PBM binding z-score [8]: 0.285
PBM binding z-score [9]: -0.0523

CTACCAAGGTGAACAAGGTCGGTGATTACTATTC
PBM binding z-score [1]: 1.6
PBM binding z-score [2]: 1.22
PBM binding z-score [3]: 1.42
PBM binding z-score [4]: 0.135
PBM binding z-score [5]: 1.23
PBM binding z-score [6]: 2.66
PBM binding z-score [7]: 1.27
PBM binding z-score [8]: 4.17
PBM binding z-score [9]: 0.361

TCTTGTAGATCAACAGTAGGTTAAGAAAGATCGA
PBM binding z-score [1]: -0.123
PBM binding z-score [2]: 0.314
PBM binding z-score [3]: 0.0764
PBM binding z-score [4]: 0.88
PBM binding z-score [5]: 0.463
PBM binding z-score [6]: 0.12
PBM binding z-score [7]: -0.482
PBM binding z-score [8]: 0.333
PBM binding z-score [9]: -0.281

ATCTCTAGGTAAGACTTAGTTCAGTGAAGAACGC
PBM binding z-score [1]: 1.05
PBM binding z-score [2]: 0.21
PBM binding z-score [3]: 0.357
PBM binding z-score [4]: 0.325
PBM binding z-score [5]: 0.128
PBM binding z-score [6]: 0.798
PBM binding z-score [7]: 0.858
PBM binding z-score [8]: 0.582
PBM binding z-score [9]: 0.617

ACTTACGGGTCAATGAGGTTATAGCACGCGTATA
PBM binding z-score [1]: 3.59
PBM binding z-score [2]: 5.05
PBM binding z-score [3]: 4.75
PBM binding z-score [4]: 2.58
PBM binding z-score [5]: 6.03
PBM binding z-score [6]: 4.16
PBM binding z-score [7]: 1.57
PBM binding z-score [8]: 7.74
PBM binding z-score [9]: 3.35

CCTGCTGGGCCACGAAAGGTCATTGATTCAGTGA
PBM binding z-score [1]: 4.56
PBM binding z-score [2]: 4.89
PBM binding z-score [3]: 4.55
PBM binding z-score [4]: 0.711
PBM binding z-score [5]: 5.39
PBM binding z-score [6]: 3.87
PBM binding z-score [7]: 0.572
PBM binding z-score [8]: 4.08
PBM binding z-score [9]: 2.37

AGAATGAGGTTACCAAAGATCAGGCAAACGCTTG
PBM binding z-score [1]: 0.854
PBM binding z-score [2]: 1.97
PBM binding z-score [3]: 1.63
PBM binding z-score [4]: 1.16
PBM binding z-score [5]: 2.65
PBM binding z-score [6]: 2.84
PBM binding z-score [7]: 0.538
PBM binding z-score [8]: 1.36
PBM binding z-score [9]: -0.192

TCTTGTAGATCAATAAAGGTTAAGAAAGTGCGCT
PBM binding z-score [1]: 1.87
PBM binding z-score [2]: 1.1
PBM binding z-score [3]: 0.821
PBM binding z-score [4]: 1.1
PBM binding z-score [5]: 1.72
PBM binding z-score [6]: 2.05
PBM binding z-score [7]: -0.219
PBM binding z-score [8]: 2.18
PBM binding z-score [9]: 0.571

CGTCCAAGATCAAGGTCAGTGAAAGAGACTCGAA
PBM binding z-score [1]: 2.88
PBM binding z-score [2]: 2.83
PBM binding z-score [3]: 3.03
PBM binding z-score [4]: 1.15
PBM binding z-score [5]: 2.01
PBM binding z-score [6]: 2.86
PBM binding z-score [7]: 1.63
PBM binding z-score [8]: 1.62
PBM binding z-score [9]: 0.979

TCTAGCAGGCCAGAGGGTCACTCCAGAGGTACGG
PBM binding z-score [1]: 2.59
PBM binding z-score [2]: 2.1
PBM binding z-score [3]: 1.86
PBM binding z-score [4]: -0.234
PBM binding z-score [5]: 1.97
PBM binding z-score [6]: 1.38
PBM binding z-score [7]: -0.258
PBM binding z-score [8]: 0.993
PBM binding z-score [9]: 0.403

TTACCAAGGCGAAGGTCGTTGATCCCTCTGTAGA
PBM binding z-score [1]: 0.804
PBM binding z-score [2]: 0.317
PBM binding z-score [3]: 0.0659
PBM binding z-score [4]: 0.0625
PBM binding z-score [5]: 1.13
PBM binding z-score [6]: 1
PBM binding z-score [7]: 0.0881
PBM binding z-score [8]: 0.836
PBM binding z-score [9]: 0.564

GCTGCTAGGTCAGGTTGGTAAGCTAACGGGTACG
PBM binding z-score [1]: 2.26
PBM binding z-score [2]: 2.6
PBM binding z-score [3]: 3.55
PBM binding z-score [4]: 0.418
PBM binding z-score [5]: 1.02
PBM binding z-score [6]: 1.7
PBM binding z-score [7]: 0.477
PBM binding z-score [8]: 0.241
PBM binding z-score [9]: 0.193

CGAACTAGGTCATCCAGGACAGTGAGTACATTGA
PBM binding z-score [1]: 3.03
PBM binding z-score [2]: 4.04
PBM binding z-score [3]: 5.08
PBM binding z-score [4]: 2.58
PBM binding z-score [5]: 3.02
PBM binding z-score [6]: 3.65
PBM binding z-score [7]: 2.14
PBM binding z-score [8]: 5.02
PBM binding z-score [9]: 4.1

CCTATTAGTTGTCCATAAGGGCAACCGAAGCTCG
PBM binding z-score [1]: 1.81
PBM binding z-score [2]: 1.01
PBM binding z-score [3]: 0.8
PBM binding z-score [4]: 0.67
PBM binding z-score [5]: 0.161
PBM binding z-score [6]: 1.8
PBM binding z-score [7]: 1.64
PBM binding z-score [8]: 0.958
PBM binding z-score [9]: 1.07

GCTGCTAGGTCAGGTTAGTCAGCTAACGGGTACG
PBM binding z-score [1]: 2.62
PBM binding z-score [2]: 2.89
PBM binding z-score [3]: 3.82
PBM binding z-score [4]: 0.579
PBM binding z-score [5]: 1.17
PBM binding z-score [6]: 2.36
PBM binding z-score [7]: 0.56
PBM binding z-score [8]: 0.235
PBM binding z-score [9]: 0.0703
